In the library only some 10% were active in any assay of this set; here they are far more common.
GLS inh = inhibitors of human glutaminase (GLS) | O94925 | GLS enzymatic activity, qHTS titration | 0.21% of 410,000 active | Potency, µM (titrated, usually from 45.5 µM), usual class: inhibitors
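hKGA; 45 mM KH2PO4 pH 8.2 + 0.02% Tween-20; cpd via pin tool; 1 mM Gln soln; GluOx/HRP/Amplex Red; RT 30 min; fluor. t0 & final.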
G9a inh = inhibitors of human histone lysine methyltransferase G9a. G9a H3K9 monomethylation, AlphaScreen, 2 h. Potency, µM (doses to about 102 µM), hits mostly inhibitors. 8.8% of 350,000 active. AID 504332; also: nearly all actives have a fitted effect of over 75% in size
Target sequence (Q96KQ7 913-1193 limits assumed): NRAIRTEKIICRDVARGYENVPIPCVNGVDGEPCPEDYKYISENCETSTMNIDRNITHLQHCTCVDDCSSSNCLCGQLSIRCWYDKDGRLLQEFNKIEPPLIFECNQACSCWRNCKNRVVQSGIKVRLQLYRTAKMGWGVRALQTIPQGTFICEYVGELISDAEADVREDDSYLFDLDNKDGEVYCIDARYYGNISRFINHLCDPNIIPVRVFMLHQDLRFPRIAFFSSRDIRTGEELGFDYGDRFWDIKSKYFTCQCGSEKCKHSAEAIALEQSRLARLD
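AlphaScreen detection with an anti-monomethyl H3K9 antibody quantified product after a 2 h room-temperature reaction containing 500 nM biotinylated H3K9 peptide, 20 µM SAM and 20 nM enzyme, which had been preincubated 15 min with compound.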
HP1b binding inh = blocks HP1-beta chromodomain binding to methylated histone tails; Potency, µM (titrated, usually from 114 µM), most hits filed as inhibitors; AID 540317; P83916; 0.56% of 390,000 active; AlphaScreen HP1-beta / biotin-H3K9me3 peptide binding; also: nearly all actives have a fitted effect of over 70% in size
Target sequence (P83916 whole entry, looked up): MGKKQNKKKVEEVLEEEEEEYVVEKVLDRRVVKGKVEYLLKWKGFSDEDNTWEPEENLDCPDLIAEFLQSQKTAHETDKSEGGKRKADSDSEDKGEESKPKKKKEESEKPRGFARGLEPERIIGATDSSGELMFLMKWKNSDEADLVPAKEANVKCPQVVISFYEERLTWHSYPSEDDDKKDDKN
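Compound inhibition of the preformed complex between 50 nM HP1-beta and 50 nM biotinylated H3K9me3 peptide was read by AlphaScreen. Buffer was PBS pH 7.4 with 0.01% Tween-20. Incubations ran 30 min at room temperature, with 10 ug/mL donor/acceptor beads.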
JMJD2A Tudor inh = inhibitors of human JMJD2A Tudor domain | O75164 | 4.4% of 390,000 active | Potency, µM (titrated, usually from 114 µM), most hits filed as inhibitors | AlphaScreen JMJD2A-Tudor / H3K4me3 peptide binding | AID 504339; also: nearly all actives have a fitted effect of over 50% in size
BAZ2B inh = inhibitors of human BAZ2B bromodomain; Potency, µM (series often up to 114 µM), hits mostly inhibitors; 4.4% of 360,000 active; AlphaScreen BAZ2B-H3K14Ac peptide displacement; Q9UIF8; AID 504333; also: nearly all actives have a fitted effect of over 60% in size
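BAZ2B 50 nM plus b-H3(5-23)K14Ac 50 nM, PBS pH 7.4/0.01% Tween-20, 30 min RT; compound added (max 110 uM), 30 min RT; streptavidin donor/Ni-chelate acceptor beads 10 ug/mL final, 20 min dark; AlphaScreen read.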
Hits are given with their value; i = inactive; ? = inconclusive; nt = not tested or not shown; [ ] = remark or other dose. Calls follow the shape of the dose curve; as a rule, active = well fitted curve in the direction sought with a large enough effect; inconclusive = small, poorly fitted or top-dose-only effect, or another doubt; inactive = no such curve, though single readings can be large; an effect the other way counts as inactive or inconclusive.

SMILES | GLS inh | G9a inh | HP1b binding inh | JMJD2A Tudor inh | BAZ2B inh
Cc1cc(C)c(S(=O)(=O)N(CC(=O)O)CC(=O)O)c(C)c1 | nt | 22µM | i | ? | i
COc1cc(OC)c(OC)cc1/C=N/N(C)c1ccccc1 | i | 8.91µM | 15.8µM | 44.7µM | 31.6µM
O=C(Nc1nc(-c2ccccn2)cs1)c1cccc(S(=O)(=O)N2CCOCC2)c1 | i | ? | i | 50µM | 28µM
CC(C)c1nc2sc3c(SCC(=O)NCc4ccco4)ncnc3c2c2c1CCC2 | i | 45µM | i | 56µM | 56µM
CC(C)Nc1nc(NC2CCCC2)nc(N2CCOCC2)n1 | i | i[0.501 µM] | i | i | i
CCOC(=O)Cc1csc(NC(=O)CSc2nnnn2-c2ccc(F)cc2)n1 | i | i | i | i | i
CC(=O)N/C(=C\c1ccc(F)cc1)C(=O)NC(C(=O)O)C(C)C (centres undefined) | i | 56µM | i | i | i
CCOc1cc(/C=N/NC(=O)COc2ccc(Cl)cc2)ccc1OS(=O)(=O)c1ccccc1 | i | ? | i | i | ?
C=CCn1c(C)cc(C(=O)CSc2nnc3c(Cl)cc(Cl)cn23)c1C | i | i | i | i | i
Cc1cc(C(=O)CSc2nnc(NCc3ccccc3)s2)c(C)n1C | i | ? | i | ? | ?
Cc1ccc(C)n1-c1ccc(C(=O)NN)cc1 | ? | i | i | 50µM | i
Cc1ccc(-n2cccc2/C=C2/C(=N)N3C(=NC2=O)SN=C3S(C)(=O)=O)cc1Cl | i | 50µM | i | 45µM | 45µM
CCNC(=O)C1CCCc2c1[nH]c1ccc(Cl)cc21 (centres undefined) | i | i | i | i | 79µM
CCc1ccccc1NC(=S)N(Cc1ccc(OC)cc1)CC1CCC(C(=O)O)CC1 (centres undefined) | i | i | i | i | i
CC(=O)N1CCN(C(=O)CC2OC(=O)c3ccccc32)CC1 (centres undefined) | i | 40µM | i | i | ?
Cc1ccsc1/C=N/Nc1nc2ccccc2[nH]1 | i | i | i | ? | i
COC(=O)C(CCSC)NC(=O)c1cc2c(n(-c3ccc(C)cc3)c1=O)CCCC2=O (centres undefined) | i | 0.56µM | i | i | 50µM
CCC1CCCCN1C(=O)Cn1c(=O)n(-c2ccc(Cl)c(Cl)c2)c(=O)c2c(C)c(C(=O)N(C)C)sc21 (centres undefined) | i | i | i | i | i
O=C(CC(c1ccccc1)c1ccccc1)Nc1ccc(O)cc1 | ? | nt | i | i | i
C/C(CC(=O)N1CCN(C=O)CC1)=N\NC(=O)c1ccc(Cl)cc1 | i | i | i | i | i
Cn1c(=O)c2c(SC3CCCC3)nc(C3CC3)nc2n(C)c1=O | i | i | i | i | i
Cc1ccc(-c2csc(NC(=O)c3cccc(N4C(=O)CCC4=O)c3)n2)o1 | i | 8.9µM | i | 79µM | i
CCCN1C(=O)C(=O)c2cc(C)ccc21 | i | nt | i | i | nt
COc1ccc([N+](=O)[O-])cc1NCc1ccccc1 | i | i | i | i | i
CCC1=NN2C(=N)/C(=C\c3cccn3-c3c(C)cccc3C)C(=O)N=C2S1 | i | ? | i | i | i
SMILES | GLS inh | G9a inh | HP1b binding inh | JMJD2A Tudor inh | BAZ2B inh
CSc1cccc(NC(=O)/C=C/c2ccco2)c1 | i | 28µM | i | i | ?
COc1ccccc1N1CCN(C(=O)C2CCN(S(=O)(=O)c3ccc(C)cc3)CC2)CC1 | i | i | i | i[11.4 µM] | i
Cc1cc(=O)oc2c(C(=O)/C=C\c3cccs3)c(O)ccc12 | i | 45µM | i | ? | ?
Cc1ccc(N2CCN(S(=O)(=O)c3cccc4ccccc34)CC2)cc1Cl | i | i | i | i | i
CSCc1cc(N2CCCC2)nc(-c2ccccc2)n1 | i | i | i | i | i
COc1ccc(S(=O)(=O)N2CCN(Cc3ccccc3)CC2)cc1 | i | i | i | i | i
O=C(COc1ccccc1F)N1N=C(c2cccs2)CC1c1ccco1 (centres undefined) | i | 50µM | i | 14µM | ?
CCOC(=O)CSC1=C(C#N)C(C)C2=C(CCCC2=O)N1 (centres undefined) | i | i[0.0925 µM] | i | i | i
Cc1ccc(C)c(N2CCN(C(=O)c3ccc4[nH]c(C)c(C)c4c3)CC2)c1 | i | i | i | 79µM | i
O=C(c1ccc(Br)o1)N1CCC(c2nc3ccccc3[nH]2)CC1 | i | i[2.33 µM] | i | i | i
CN(CC(=O)Nc1ccc(Cl)c(C(F)(F)F)c1)C(=O)c1ccc(N2CCOCC2)c([N+](=O)[O-])c1 | i | 32µM | ? | ? | i
CCN(CC)S(=O)(=O)c1ccc(N2CCCC2)c(NC(=O)c2ccc(N3CCCC3=O)cc2)c1 | i | 35µM | i | i | i
CN(NC(=O)/C=C/C(=O)O)c1ncc(C(F)(F)F)cc1Cl | i | 6.3µM | i | i | ?
COP(=O)(OC)C(Nc1ccc(C)cc1)c1ccc(Br)cc1 (centres undefined) | i | nt | i | i | nt
COc1ccc(NC(=O)CC(=O)Nc2ccc(OC)cc2OC)c(OC)c1 | i | i[12.7 µM] | i | i | i
CCOc1ccc(NC(=S)NC(=O)C2CCCC2)cc1 | i | ? | i | i | i
CCOC(=O)C(C(=O)NCc1ccc(C)cc1)c1ncc(C(F)(F)F)cc1Cl (centres undefined) | i | i[12.7 µM] | i | i | i
O=C(NCCN1CCOCC1)c1cc(S(=O)(=O)Nc2ccccc2F)c(Cl)cc1Cl | i | 50.1µM | i | i[11.4 µM] | i
CCc1nc2ccc(C(=O)N3CCN(C)CC3)cn2c1N(CCC(C)C)CCN(C)C | i | nt | nt | nt | nt
Cn1cc(S(=O)(=O)N2CCCCC2)cc1C(=O)Nc1ccc(OC(F)(F)F)cc1 | i | i | i | i | i
COc1ccc(C(=O)[C@H]2[C@H]3C(=O)N(c4ccccc4)C(=O)[C@H]3C3C=CC=NN32)cc1 (some centres undefined) | i | ? | i | ? | i
COc1ccc(CCNC(=O)CSc2nc3ccccc3c3nc(CCN4CCCCC4)nn23)cc1OC | i | i | i | i | ?
O=C(O)c1c(C(=O)N2N=C3/C(=C/c4ccccc4)CCCC3C2c2ccccc2)cccc1[N+](=O)[O-] (centres undefined) | i | 50µM | i | i | ?
COC(=O)CC(=O)CSc1nc2c(cc1C#N)CCCCC2 | i | i | i | i | i
COc1ccc(OC)c(CNCCNC(=O)c2ccco2)c1 | nt | ? | nt | nt | 56µM
NC(=O)c1nnn(-c2cccc(C(F)(F)F)c2)c1-c1ccccc1 | i | nt | i | i | i
CN(C)CCCN(C(=O)c1ccc(C(=O)c2ccccc2)cc1)c1nc2cc3c(cc2s1)OCCO3 | i | nt | i | 50µM | 32µM
CC1NC(=O)NC1CCCCCC(=O)Nc1ccc(F)c(Cl)c1 (centres undefined) | i | 1µM | 1.12µM | ? | 0.794µM

Assay outcomes (PubChem BioAssay)
